Laboratory results from PubChem BioAssay AID1159580 (chemical genetic matrix, 2015).
Where “and” joins values, the source holds several entries; their conditions need not be identical. Equal entries are not always repeated. Among all 5,500 compounds or so, about 2,000 (36%) were called active. Not shown: some 18% with an inconclusive outcome. Rule as the data show it: active = normalized growth mostly below about 0.91 (no sharp cut-off); inconclusive = no clear call, values can overlap the other calls; inactive = mostly above about 0.92. The list shows a part of the results.

Assay: chemical genetic growth profiling, strain panel (AID 1159580);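 also: tested at 20 µM; growth read once vehicle control cultures reached saturation at 30 °C; 1 = growth at the plate median or of vehicle wells; lower values mean less growth of the strain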
Conditions: S. cerevisiae deletion strains, growth OD

Measured: normalized growth

O=C1NS(=O)(=O)c2ccccc21
inactive: locus YAL013W, strain DEP1, active compounds read low 1.01 | locus YAL021C, strain ccr4, active compounds read low 0.965 | locus YAL026C, strain drs2, active compounds read low 1.04 | locus YAL030W, strain snc1, active compounds read low 1.02 | locus YBL061C, strain skt5, active compounds read low 1.03 | locus YBR009C, strain hhf1, active compounds read low 1.03 | locus YBR021W, strain FUR4, active compounds read low 1.02 | locus YBR023C, strain chs3, active compounds read low 1.02 | locus YBR171W, strain sec66, active compounds read low 1.03 | locus YBR229C, strain ROT2, active compounds read low 1.01 | locus YBR231C, strain swc5, active compounds read low 1.02 | locus YBR279W, strain paf1, active compounds read low 1.01 | locus YCL011C, strain gbp2, active compounds read low 1.02 | locus YCL016C, strain dcc1, active compounds read low 0.988 | locus YCL029C, strain bik1, active compounds read low 0.994 | locus YCL061C, strain MRC1, active compounds read low 1.02 | locus YCL069W, strain vba3, active compounds read low 1.02 | locus YCR088W, strain abp1, active compounds read low 1.02 | locus YDL005C, strain med2, active compounds read low 1.03 | locus YDL035C, strain GPR1, active compounds read low 0.994 | locus YDL040C, strain nat1, active compounds read low 1.02 | locus YDL074C, strain BRE1, active compounds read low 1.01 | locus YDL101C, strain DUN1, active compounds read low 1.01 | locus YDL134C, strain PPH21, active compounds read low 1 | locus YDL185W, strain tfp1, active compounds read low 0.994 | locus YDL192W, strain arf1, active compounds read low 1 | locus YDR001C, strain nth1, active compounds read low 1.01 | locus YDR069C, strain doa4, active compounds read low 1.04 | locus YDR101C, strain arx1, active compounds read low 0.983 | locus YDR137W, strain rgp1, active compounds read low 1.03 | locus YDR159W, strain sac3, active compounds read low 1.11 | locus YDR162C, strain NBP2, active compounds read low 0.998 | locus YDR195W, strain ref2 0.993 | locus YDR297W, strain sur2, active compounds read low 1.02 | locus YDR318W, strain mcm21, active compounds read low 0.979 | locus YDR334W, strain swr1, active compounds read low 1.02 | locus YDR335W, strain msn5, active compounds read low 1.01 | locus YDR388W, active compounds read low 0.991 | locus YDR392W, strain spt3, active compounds read low 0.957 | locus YDR502C, strain sam2, active compounds read low 0.995 | locus YEL003W, strain gim4, active compounds read low 1.03 | locus YEL037C, strain rad23, active compounds read low 1.01 | locus YEL061C, strain CIN8 (second series), active compounds read low 1.02 | locus YEL061C, strain CIN8, active compounds read low 1.01 | locus YER015W, strain faa2, active compounds read low 1.02 | locus YER016W, strain bim1, active compounds read low 1.02 | locus YER110C, active compounds read low 0.987 | locus YER111C, strain swi4, active compounds read low 1.02 | locus YER155C, strain BEM2 (second series), active compounds read low 1.07 | locus YER155C, strain BEM2, active compounds read low 0.997 | locus YER167W, strain BCK2, active compounds read low 1 | locus YFR010W, strain ubp6, active compounds read low 1.03 | locus YGL078C, strain dbp3, active compounds read low 1 | locus YGL086W, strain mad1, active compounds read low 0.998 | locus YGL167C, strain pmr1, active compounds read low 1.02 | locus YGL173C, strain kem1, active compounds read low 1.06 | locus YGL227W, strain vid30, active compounds read low 1.02 | locus YGL240W, strain doc1, active compounds read low 1.05 | locus YGL248W, strain PDE1, active compounds read low 1.03 | locus YGL253W, strain hxk2, active compounds read low 1.05 | locus YGR078C, strain PAC10, active compounds read low 1.05 | locus YGR135W, strain pre9, active compounds read low 0.984 | locus YGR252W, strain gcn5, active compounds read low 0.976 | locus YHR013C, strain ard1, active compounds read low 1.02 | locus YHR027C, strain rpn1, active compounds read low 1.05 | locus YHR030C, strain SLT2, active compounds read low 1 and 0.989 | locus YHR079C, strain IRE1 (second series), active compounds read low 0.984 | locus YHR079C, strain IRE1, active compounds read low 0.984 | locus YHR094C, strain hxt1, active compounds read low 0.988 | locus YHR129C, strain ARP1, active compounds read low 1.02 | locus YHR142W, strain chs7, active compounds read low 1.03 | locus YHR200W, strain rpn10, active compounds read low 0.991 | locus YIL066C, strain RNR3, active compounds read low 1.02 | locus YIL073C, strain SPO22, active compounds read low 0.958 | locus YIL125W, strain kgd1, active compounds read low 0.989 | locus YIR030C, strain dcg1, active compounds read low 0.998 | locus YJL092W, strain hpr5, active compounds read low 1.02 | locus YJL095W, strain BCK1 (second series), active compounds read low 1.02 | locus YJL095W, strain BCK1, active compounds read low 1.04 and 0.999 | locus YJL115W, strain asf1, active compounds read low 1.02 | locus YJL129C, strain trk1, active compounds read low 1.04 | locus YJL134W, strain LCB3, active compounds read low 0.999 | locus YJL154C, strain vps35, active compounds read low 1.02 | locus YJL164C, strain tpk1, active compounds read low 0.993 | locus YJL166W, strain qcr8, active compounds read low 1.04 | locus YJL168C, strain set2, active compounds read low 0.984 | locus YJL187C, strain SWE1 (second series), active compounds read low 1.03 | locus YJR043C, strain POL32, active compounds read low 0.977
